# Screening results: PubChem, National Center for Advancing Translational Sciences (NCATS)
# PLK1 PBD block – inhibitors of human PLK1 polo-box domain binding | 360,000 compounds, 2.8% hits | P53350 | Potency, µM, for the others: max response, negative = inhibition, hits mostly inhibitors | Plk1 PBD binding of FITC phosphopeptide, fluorescence polarization | AID 720504; further: series mostly up to about 57 µM; nearly all actives have a fitted effect of over 65% in size
# TDP1 block – blocks human tyrosyl-DNA phosphodiesterase 1; AID 485290; Q9NUW8; recombinant TDP1, AlphaScreen DNA substrate cleavage; Potency, µM (top dose mostly 130 µM), inactives show at the top dose activity change, negative = inhibition, hits mostly inhibitors; 350,000 compounds, 0.28% hits; further: nearly all actives have a fitted effect of over 40% in size
# Target sequence (Q9NUW8 whole entry, looked up): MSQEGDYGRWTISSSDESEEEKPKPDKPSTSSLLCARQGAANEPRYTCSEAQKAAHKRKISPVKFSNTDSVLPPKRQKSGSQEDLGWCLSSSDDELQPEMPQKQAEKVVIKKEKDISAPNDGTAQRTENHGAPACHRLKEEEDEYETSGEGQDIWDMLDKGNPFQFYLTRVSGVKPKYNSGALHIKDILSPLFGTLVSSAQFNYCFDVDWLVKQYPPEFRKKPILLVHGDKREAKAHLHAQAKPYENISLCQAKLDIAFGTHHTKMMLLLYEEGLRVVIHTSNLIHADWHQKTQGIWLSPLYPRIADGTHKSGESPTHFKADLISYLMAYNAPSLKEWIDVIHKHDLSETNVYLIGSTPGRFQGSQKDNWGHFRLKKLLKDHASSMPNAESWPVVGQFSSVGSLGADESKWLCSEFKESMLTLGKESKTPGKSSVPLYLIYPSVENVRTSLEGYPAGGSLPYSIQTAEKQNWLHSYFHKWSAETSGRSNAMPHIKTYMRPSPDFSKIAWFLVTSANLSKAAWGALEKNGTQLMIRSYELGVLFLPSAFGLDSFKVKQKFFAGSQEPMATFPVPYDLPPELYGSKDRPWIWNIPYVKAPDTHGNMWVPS
#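 Signal: AlphaScreen proximity between streptavidin donor and anti-FITC acceptor beads on intact substrate. Reaction: Tdp1 1 nM, substrate 15 nM final, 5 min RT after 15 min compound preincubation.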
# TDP1 cell noCPT – qHTS for Inhibitors of human tyrosyl-DNA phosphodiesterase 1 (TDP1): qHTS in cells in absence of CPT | DT40 Tdp1-/- hTDP1 cells, no CPT, ATP luminescence, 48 h | Potency, µM (highest dose often 46.2 µM), for inactives: at the highest dose activity change, negative = growth inhibition, hits mostly inhibitors | 420,000 compounds, 15% hits; further: nearly all actives have a fitted effect of over 55% in size
#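 A cellular qHTS used chicken DT40 cells lacking endogenous Tdp1 but carrying stably transfected human TDP1. Compounds were applied without camptothecin, and cell growth kinetics were judged by ATP-dependent luminescence after ≥48 hr.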
# VDR inhibitor – inhibitors of human vitamin D receptor. P11473. VDR-SRC2-3 peptide fluorescence polarization, 2 h. Potency, µM, without a hit: max response, negative = inhibition, hits mostly inhibitors. 400,000 compounds, 0.93% hits
#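 Fluorescence polarization assay of small-molecule disruption of VDR binding to coregulator peptide SRC2-3. Compounds and controls pin-transferred, then read after 2 h incubation at ambient room temperature.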
# KAT2A inh – blocks human GCN5L2 histone acetyltransferase. Q92830. GCN5L2 HAT assay, ThioGlo1 CoA-SH fluorescence. Potency, µM (highest dose often 58.9 µM), inactives show top-dose activity change, negative = inhibition, most hits filed as inhibitors. 390,000 compounds, 0.21% hits
#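 GCN5L2 (20nM final) in 50mM HEPES, 0.1mM EDTA pH 7.5, 0.01% Tween-20 was preincubated 15 min at room temperature with compound, then given ThioGlo1 (50uM), H3(1-25) peptide (75uM) and acetyl-CoA (70uM); CoA-thiol fluorescence (Ex340/Em540) was read at 0 and 20 min.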
# TDP1 cell CPT – DT40-hTDP1 cell growth loss with CPT; chicken DT40 Tdp1-/-;hTDP1 cells + 20 nM CPT, ATP luminescence, 48 h; Potency, µM (titrated, usually from 46.2 µM), for inactives: top-dose activity change, negative = growth inhibition, hits mostly inhibitors; 420,000 compounds, 12% hits; further: nearly all actives have a fitted effect of over 55% in size
#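 Chicken DT40 Tdp1-/- cells complemented with human TDP1, 400 cells/well, exposed to compounds plus 20 nM camptothecin for at least 48 h at 37 C; viability read as ATP content by CellTiter-Glo luminescence.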
# Starred values were filed as active, the others as inactive; ? = inconclusive; nt = no result given; ! = not confirmed by another sample; [ ] = remark or other dose. A selection: hits, their analogues and other compounds. The true share with any hit is near 18%. The call rests on the fitted dose curve; in most records, active means well fitted curve in the direction sought with a large enough effect; inconclusive means small, poorly fitted or top-dose-only effect, or another doubt; inactive means no such curve, though single readings can be large; an effect the other way counts as inactive or inconclusive. On the % scale 0 is the no-effect control and ±100 the full control effect; potency means the concentration at half of the fitted maximal effect.
SMILES,PLK1 PBD block,TDP1 block,TDP1 cell noCPT,VDR inhibitor,KAT2A inh,TDP1 cell CPT
Cc1ccc(-n2[nH]c(C)c(C=Nc3ccc4[nH]c(=O)[nH]c4c3)c2=O)cc1,-7%,2%,16µM*,9%,3%,16µM*
CC(C)c1nc2cc(C(=O)N3CCN(c4cnccn4)CC3)ccc2o1,-1%,3%,-10%,-15%,?,-9%
CC(=O)c1ccc(N2CCN(c3ncccn3)CC2)cc1,-3%,0%,-14%,-3%,-3%,-2%
CCOc1ncccc1C(=O)NCCc1ccc(Cl)cc1,6%,nt,?,-25%,17%,?
COc1ccc(C(CNC(=O)C(CC(C)C)NS(=O)(=O)c2ccc(C)cc2)N2CCOCC2)cc1 (stereo not drawn),-6%,1%,-13%,-16%,-2%,-7%
Cc1cc(OCCCCNC(C)C)cc(C(C)C)c1,2%,-1%,?,3%,0%,?
Cc1ccc(OCC(=O)N2CCc3ccccc3C2)cc1,-11%,4%,?,-3%,-1%,4%
COc1ccc(/C=C/C(=O)N2CCN(C)CC2)cc1S(=O)(=O)N1CCCCC1,4%,-8%,?,6%,-1%,-19%
O=c1cnn([C@@H]2O[C@H](CO)[C@@H](O)[C@H]2O)c(=O)[nH]1,-20%,3%,2.3µM*,-15%,-1%,12µM*
CCN(C(=O)Cc1ccc(Br)cc1)C1CCCCC1,1%,2%,?,19%,nt,21µM*
CC(C)c1ccc(Nc2c(-c3ccccc3O)nc3cnccn23)cc1,nt,6%,21µM*,-13%,-19%,?
COc1ccc([C@H]2CC(=O)C=C(c3c(OC)cccc3OC)C2)cc1,-6%,0%,2.1µM*,-12%,-13%,2.9µM*
CCc1ccc(NC(=O)N(C2CCCCC2)C(C)c2cccnc2)cc1 (stereo not drawn),1%,-4%,?,-2%,-4%,-10%
COc1cc(NC(=O)CCc2c(C)noc2C)c(C(=O)O)cc1OC,-2%,nt,-23%,nt,nt,0%
Cc1ccc(C)c(NC(=O)COc2coc(CN3CCc4ccccc4C3)cc2=O)c1,0%,0%,16µM*,-12%,-3%,18µM*
CCC(C)NC(=O)c1cc2cc(S(=O)(=O)N3CCCCC3)ccc2n1C (stereo not drawn),nt,0%,?,14%,-2%,?
COC(=O)N1CCC2(CCN(Cc3ccccc3)CC2)CC1,nt,nt,-7%,-2%,-1%,0%
Nc1nc2ccccc2n1CCOc1ccccc1Cl,-2%,3%,26µM*,1%,39%,?
O=S(=O)(c1ccc2c(c1)OCCO2)N1CCN(S(=O)(=O)c2ccc(F)cc2F)CC1,nt,-20%,nt,nt,nt,nt
O=C1[C@H](Cc2ccccc2)NCCCC[C@H](c2ccc(Cl)cc2)N1Cc1ccccc1,-1%,nt,16µM*!,10%,nt,?
COc1ccc2nc(C)cc(Nc3ccccc3OC)c2c1,-3%,nt,?,nt,nt,?
COc1ccc(CNC(=O)Cn2c(-c3ccccc3)cc(C(C)=O)c2C)cc1OC,nt,0%,?,18%,-3%,10µM*
COC(=O)CSc1nnc(COc2cccc3ccccc23)o1,-5%,nt,-13%,-8%,-8%,-5%
O=C(CSc1nnc(SCc2cccc3ccccc23)s1)Nc1ccc(C(=O)O)cc1,24µM*,3%,21µM*,-19%,-2%,18µM*
CCOc1ccc(NC(=O)c2cccc(-n3cccc3)c2)cc1S(=O)(=O)N1CCOCC1,nt,0.79µM*,nt,nt,?,nt
SMILES,PLK1 PBD block,TDP1 block,TDP1 cell noCPT,VDR inhibitor,KAT2A inh,TDP1 cell CPT
CCOc1ccc(OC(=O)c2cn(-c3ccc(C)cc3)c(=O)c3ccccc23)cc1,nt,7%,16µM*,1%,-3%,?
CCCSc1ncc(Cl)c(C(=O)Nc2nc3ccc(C)cc3s2)n1,nt,11%,-25%,13%,2%,4%
COC(=O)c1ccc(-c2ccc(OC)c([C@H]3[C@H]4C=CC[C@@H](C)[C@@H]4C(=O)N3Cc3ccccc3)c2)cc1,0%,1%,6.5µM*,-15%,-5%,5.8µM*
Cc1ccc2ncc(C(=O)NC(C)c3ccccc3)c(=O)n2c1 (stereo not drawn),nt,1%,?,-9%,-2%,?
Oc1ccc(Cl)cc1CNc1cnc2ccccc2c1,2%,4%,29µM*,-14%,0%,?
COc1ccccc1CC(=O)NC1CCCCCC1,-9%,nt,1%,-9%,-27%,-4%
COC(=O)c1cc(=O)n(CCc2ccccc2)c(=Nc2ccc(F)cc2)s1,1%,10%,?,-1%,-6%,?
O=C(Nc1ccc(N2CCOCC2)c(Cl)c1)c1cc2ccccc2o1,-4%,3%,21µM*,9%,-11%,15µM*
Cn1c(=O)c2c(SCC(=O)N3CCOCC3)nc(C3CCCCC3)nc2n(C)c1=O,nt,-6%,nt,nt,-8%,nt
Cn1c(=O)c2[nH]c(CN(Cc3ccccc3)Cc3ccccc3)nc2n(C)c1=O,1%,4%,15µM*,19%,-6%,10µM*
COCCC(=O)N1CCC(Oc2ccc(C(=O)NCCn3cccn3)cc2)CC1,0%,4%[56.1 µM],3%,-2%,-8%,11%
O=C(NCc1cccnc1)c1ccc2sc([C@H]3C[C@H](O)[C@@H](CO)O3)nc2c1,-10%,nt,3%,nt,nt,-10%
COc1ccc(-c2csc3ncnc(N4CCN(c5cccc(Cl)c5)CC4)c23)cc1,2%,2%,16µM*,-4%,-11%,?
Cc1c(C(=O)Nc2ccc(Oc3ccccc3)cc2)sc2nc3n(c(=O)c12)CCC3,0%,5%,18µM*,18%,3%,?
O=C(Cc1c(F)cccc1Cl)OCC(=O)N1CCN(c2ccccc2)CC1,-16%,1%,?,10%,-1%,18µM*
CSc1ccc(CCNC(=O)c2ccc(-n3c(C)cc4c3CCC(C)C4)cc2)cc1 (stereo not drawn),nt,7%,-9%,4%,-13%,3%
CCOc1ccccc1NC(=O)c1c(NCc2ccc(C)o2)sc2c1CCCCC2,nt,6%,2.9µM*,-1%,-4%,4.6µM*
COc1c(C(=O)Nc2ccccc2N2CCOCC2)cc2ccccc2c1Br,-1%,nt,23µM*,10%,nt,?
Cc1oc2c(c1C(=O)Nc1ccc(Cl)cc1F)C1=NCCN1C=N2,nt,8%,16µM*,11%,-5%,-26%
